Source: PubChem (The Scripps Research Institute Molecular Screening Center)
hgDAF12 agonist = H. glycines DAF-12 receptor agonists, primary screen, cell-based, luminescence, HEK293, GAL4 fusion, UAS-luciferase; activation, % at 6.8 µM; HEK293 GAL4-hgDAF12 UAS-luciferase reporter, agonist luminescence; normalized to butyrate control; 370,000 tested, 1.8% active;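 active = activation above a cutoff set at the mean of all screened compounds plus 3 SD, cut at about 10% in these data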;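 also: 0% = DMSO wells and 100% = sodium butyrate wells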
DAX1 inh-1 = DAX1 (NR0B1) inhibitors, primary screen, cell-based, HEK293, Gal4-DAX1, luciferase luminescence; Nuclear receptor subfamily 0 group B member 1 (Homo sapiens), P51843; HEK293 Gal4-DAX1 luciferase reporter; inhibition, % at 6.75 µM; 340,000 tested, 0.99% active; AID 504766, 2011;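 active = inhibition above the mean over all tested compounds plus 3 SD, cut at about 4.2% in these data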;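 also: 0% = DAX1-transfected cells with DMSO and 100% = empty-vector control cells with DMSO; inhibition shows as a rise in luminescence from relieved DAX1 repression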
Target sequence (P51843 207-470 limits assumed): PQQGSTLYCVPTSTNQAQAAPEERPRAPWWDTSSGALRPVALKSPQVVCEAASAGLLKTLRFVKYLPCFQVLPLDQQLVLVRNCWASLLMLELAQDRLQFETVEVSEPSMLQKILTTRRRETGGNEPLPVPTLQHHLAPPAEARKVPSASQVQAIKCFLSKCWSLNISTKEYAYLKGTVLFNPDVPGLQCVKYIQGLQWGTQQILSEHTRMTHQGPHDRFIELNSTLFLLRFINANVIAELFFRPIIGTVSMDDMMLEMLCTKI
hcDAF-12 act = H. contortus DAF-12 nuclear receptor activators, primary screen, cell-based, luminescence, HEK293, lit1-tk-luc reporter; HEK293 hcDAF-12 lit1-tk-luc reporter; 0% DMSO, 100% Δ7-dafachronic acid; activation, % at 6.8 µM; 370,000 tested, 1.4% active; AID 652067, 2013;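 active = activation above the mean of all tested compounds plus 3 SD, cut at about 5.5% in these data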;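 also: 100% = response to 3 µM Δ7-dafachronic acid high control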
ssDAF12 agonist = S. stercoralis DAF-12 nuclear receptor activators, primary screen, cell-based, luminescence, HEK293, GRIP1 co-expression, lit1-tk-luc; Nuclear hormone receptor DAF-12 (Strongyloides stercoralis); HEK293 ssDAF-12/GRIP1 lit1-tk-luc reporter; % of 3 µM dafachronic acid response; activation, % at 6.8 µM; 370,000 tested, 1% active; AID 652126, 2013;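 active = activation above the mean over all tested compounds plus 3 SD, cut at about 0.9% in these data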;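 also: 0% = DMSO-only wells and 100% = 3 µM delta7-dafachronic acid wells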
SMARCA2 activ = SMARCA2 (BRM) function activators, primary screen, cell-based, luminescence, high throughput; activation, % at 9.1 µM; MG213 cells, MMTV-luciferase reporter, dexamethasone, overnight; 370,000 tested, 1% active; in the data active = activation above about 7.8%;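 also: 0% = vehicle wells and 100% = reference activator wells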
DAX1 inh-2 = DAX1 (NR0B1) inhibitors on StAR promoter, primary screen, cell-based, luminescence, SF-1 (NR5A1), full-length DAX-1; 370,000 tested, 1.1% active; inhibition, % at 6.8 µM; HEK293T StAR-luciferase reporter, SF-1/DAX-1 repression relief;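 active = inhibition above the mean over all tested compounds plus 3 SD, cut at about 3.6% in these data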;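 also: 0% = DAX-1 cells with DMSO and 100% = cells lacking DAX-1 with DMSO; higher inhibition means more luminescence from relief of DAX-1 repression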
LXR ag = LXR agonists, Gal4 luciferase reporter, confirmation, counter-screen for hcDAF-12 agonist project, cell-based, luminescence, HEK293, H. contortus campaign; 3,400 tested, under 10 active; AID 743027, 2013; HEK293 Gal4-LXR tk-luc reporter, 24 h; normalized: DMSO 0%, positive control 100%; activation, % at 6.8 µM; shares compounds with hcDAF-12 act;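 active = mean percent activation of the reporter above a cutoff set as the average over tested compounds plus their standard deviation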
Target sequence (P55055 whole entry, looked up, the tested form may be a part): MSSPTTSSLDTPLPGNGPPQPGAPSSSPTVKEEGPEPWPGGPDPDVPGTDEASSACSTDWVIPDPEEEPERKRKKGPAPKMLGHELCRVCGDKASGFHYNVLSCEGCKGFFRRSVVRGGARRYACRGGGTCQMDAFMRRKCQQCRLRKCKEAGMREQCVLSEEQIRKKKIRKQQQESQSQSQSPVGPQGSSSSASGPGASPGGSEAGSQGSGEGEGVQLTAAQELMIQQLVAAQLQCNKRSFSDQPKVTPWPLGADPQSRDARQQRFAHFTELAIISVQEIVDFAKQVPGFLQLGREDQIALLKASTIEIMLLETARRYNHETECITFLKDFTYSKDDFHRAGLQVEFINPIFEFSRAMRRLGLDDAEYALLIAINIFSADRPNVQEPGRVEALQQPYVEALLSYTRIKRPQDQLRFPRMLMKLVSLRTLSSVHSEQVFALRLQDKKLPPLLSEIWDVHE
hcDAF12 ag = H. contortus DAF-12 receptor agonists, confirmation, cell-based, luminescence, HEK293, lit1-tk-luc, triplicate; shares compounds with hcDAF-12 act; HEK293 hcDAF-12 lit1-tk-luc reporter; % of Δ7-dafachronic acid response; activation, % at 6.8 µM; 3,400 tested, 61% active;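 active = mean activation across triplicate tests above the threshold derived from the earlier primary screen, cut at about 5.5% in these data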;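 also: 0% = DMSO only wells and 100% = 3 µM Δ7-dafachronic acid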
hgDAF12 conf = H. glycines DAF-12 receptor agonists, confirmation, cell-based, luminescence, HEK293, GAL4-LBD fusion; AID 743050, 2013; activation, % at 6.8 µM; 3,300 tested, 80% active; HEK293 GAL4-hgDAF12 luciferase reporter, agonist mode; percent of butyrate response; shares compounds with hgDAF12 agonist;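 active = mean activation over triplicate wells above the hit cutoff derived from the earlier primary screen, cut at about 11% in these data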;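 also: 0% = DMSO low control and 100% = 2 mM sodium butyrate high control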
LXRb DAF12 ctr = LXR agonists, Gal4 luciferase reporter, confirmation, counter-screen for hgDAF-12 agonist project, cell-based, luminescence, HEK293, H. glycines campaign; 24 h; activation, % at 6.8 µM; shares compounds with hgDAF12 agonist; 3,300 tested, under 10 active;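 active = mean activation of the triplicate above a set limit carried over from the primary screen, none filed active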
* = called active by the depositor; / = no result given. Compounds with a hit are over-represented: about 4.8% of the library has one in this group of screens.

SMILES | hgDAF12 agonist | DAX1 inh-1 | hcDAF-12 act | ssDAF12 agonist | SMARCA2 activ | DAX1 inh-2 | LXR ag | hcDAF12 ag | hgDAF12 conf | LXRb DAF12 ctr
C=CCn1c(=NC(=O)c2ccc(S(=O)(=O)N3CCCc4ccccc43)cc2)sc2cc(S(N)(=O)=O)ccc21 | -2 | -2 | -2 | -1 | -2 | 0 | / | / | / | /
O=C(Nc1nc2ccccc2[nH]1)c1ccccc1OC(F)F | 14* | -2 | 13* | 1 | 4 | 3 | 2 | 14* | 14* | 1
CC(NCc1ccco1)C(=O)N1CCOCC1 (stereo unspecified) | -2 | / | -2 | 0 | -3 | 1 | / | / | / | /
Clc1ccccc1Nc1nc(-c2cccnc2)cs1 | 34* | 9.5* | 11* | 1.1* | 2 | 3.7* | 2 | 7.3* | 24* | 1
Cc1scc(C(=O)N/N=C/c2ccc(Cl)s2)c1C | 14* | 6.2* | 8.2* | 0 | 2 | 3 | 1 | 6 | 15* | 1
N/C(=N\OC(=O)c1cc(Br)ccc1Cl)c1ccccn1 | 21* | 2 | 16* | 3.8* | 4 | 3.7* | 1 | 15* | 23* | 1
CCCC#Cc1ccc(CC[C@H]2O[C@H]3CC[C@H](CO)O[C@H]3C[C@H]2NC(=O)CN2CCOCC2)cc1 | -5 | / | -4 | -2 | 2 | -1 | / | / | / | /
CCOC(=O)Cn1c(-c2cccnc2)nc(-c2ccccc2)c1-c1ccccc1 | 2 | -2 | -3 | -1 | -1 | -1 | / | / | / | /
CCCCOc1ccc(C(=O)NC2CCCCN(C(C)C)C2=O)cc1 (stereo unspecified) | 3 | / | -4 | 0 | -4 | -2 | / | / | / | /
O=C(Cc1nc2ccccc2[nH]1)c1ccc([N+](=O)[O-])cc1 | 5 | 1 | 4 | -1 | 2 | 1 | / | / | / | /
O=S(=O)(c1ccc(CN2CCOCCOCCN(Cc3ccc(S(=O)(=O)C(F)(F)F)cc3)CCOCC2)cc1)C(F)(F)F | -4 | / | -4 | -2 | / | / | / | / | / | /
COC(=O)[C@]12C[C@H](CC(=O)NCc3cccc(C(F)(F)F)c3)C(=O)N(Cc3ccccc3)C1=C[C@H](C1CCCC1)O[C@@H]2C | 1 | / | -1 | -1 | -3 | -1 | / | / | / | /
Oc1ccc(F)cc1-c1cc(-c2ccc3c(c2)OCCO3)n[nH]1 | 15* | 4.4* | 8.1* | 1.3* | 4 | 3 | 1 | 4 | 20* | 1
Clc1ccc2nc3c4ccccc4cnn3c2c1 | 19* | 3 | 18* | 1.1* | 5 | 3 | 2 | 17* | 22* | 1
Cc1cc(NC(=O)Nc2ccccc2F)ccc1Br | 21* | 3 | 7.1* | 1 | 1 | 3 | 1 | 6.3* | 18* | 1
CN1N=C(C(=O)N2CCc3c([nH]c4ccccc34)C2c2c(F)cccc2Cl)CCC1=O (stereo unspecified) | 15* | 5.3* | 6.7* | 1 | 4 | 2 | 0 | 6.7* | 7 | 0
COc1ccccc1C(=O)NNC(=O)CCCN1C(=O)/C(=C/c2cccs2)SC1=S | 3 | 0 | -1 | -2 | -3 | 0 | / | / | / | /
O=C(Nc1nc2ccccc2[nH]1)c1ccccc1 | 14* | -1 | 13* | 1.4* | 5 | 2 | 1 | 14* | 14* | 1
CN1CCN(c2ccc3c(c2)Oc2ccccc2CN(Cc2cn(Cc4ccc(F)cc4)nn2)S3(=O)=O)CC1 | -1 | / | 1 | 0 | 0 | -1 | / | / | / | /
CCOC(=O)C1(Cc2ccccc2)CCCN(C(=O)C=C(C)C)C1 (stereo unspecified) | 3 | 1 | 3 | 0 | 1 | 0 | / | / | / | /
Cc1ccc(-c2csc(NC(=O)/C=C/c3ccco3)c2C(=O)O)cc1 | 14* | 1 | 11* | 0 | 6 | 3 | 1 | 6.0* | 11* | 1
O=C(Nc1ccc2c(c1)OCCO2)c1cnc2ccccn2c1=O | 10 | 2 | 1 | 0 | 5 | 3 | / | / | / | /
COC(=O)c1ccc(COc2ccc(C(C)(C)C)cc2)o1 | 5 | 1 | 1 | -1 | 1 | 1 | / | / | / | /
Fc1cccc(Cl)c1Cc1noc(/C=C/c2ccccc2)n1 | 5 | 1 | 0 | -1 | 1 | 2 | / | / | / | /
Cc1c(-c2nc(N)nc(Nc3ccccc3F)n2)oc2ccccc12 | 14* | 4 | 7.5* | 0.9* | 4 | 3.7* | 2 | 7.3* | 18* | 1
SMILES | hgDAF12 agonist | DAX1 inh-1 | hcDAF-12 act | ssDAF12 agonist | SMARCA2 activ | DAX1 inh-2 | LXR ag | hcDAF12 ag | hgDAF12 conf | LXRb DAF12 ctr
Cc1ccsc1C(=O)Nc1nc2ccccc2[nH]1 | 17* | -2 | 10* | 1.1* | -1 | 4.5* | 1 | 10* | 17* | 1
COc1cc(-n2c(N)c(C(=O)NCc3ccco3)c3nc4ccccc4nc32)cc(OC)c1OC | 8 | 0 | -1 | 0 | 2 | -1 | / | / | / | /
Brc1ccc(-c2noc(-c3ccccn3)n2)o1 | 20* | 2 | 10* | 1.4* | 3 | 2 | 1 | 7.8* | 21* | 1
COc1cccc(C(=O)NCc2ccc3c(c2)OCO3)c1OC | -2 | 0 | -2 | -1 | -2 | 0 | / | / | / | /
COc1ccc2cc(C(=O)N3CCc4ccccc43)[nH]c2c1 | 19* | 3 | 14* | 1.6* | 2 | 3 | 2 | 13* | 24* | 1
COc1ccc(OC)c(-c2nc(C(=O)NC3CCN(Cc4ccccc4)CC3)cc3c2[nH]c2ccccc23)c1 | -1 | 1 | -1 | -2 | -1 | 1 | / | / | / | /
COc1ccc(Oc2cnn(-c3ccccc3)c(=O)c2Br)cc1 | 56* | -1 | -1 | -1 | 4 | -2 | / | / | 1 | 0
O=C(N/N=C/c1cccc2ccccc12)c1cccs1 | 17* | 4.5* | 8.2* | 1 | 0 | 3 | 1 | 7.3* | 16* | 1
O=C(CN1CCN(Cc2ccccc2Cl)CC1)N/N=C\c1ccccc1F | 3 | / | 2 | -2 | -2 | 0 | / | / | / | /
